The entries come from a sample that favours hits as a whole.
GIRK2 act: Activators of human GIRK2-containing channels | HEK293 GIRK2/NPY4 cells, thallium flux fluorescence | 34,000 tested, under 10 active | AID 1259324 | activation (% efficacy), % for hits at 37.5 µM | P48051;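 active = primary screen hit, no activity in plain HEK293 cells, and in GIRK2-only cells above 5% efficacy rising with concentration; inactive = the rest, including fluorescent compounds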;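 note: efficacy is normalized control-subtracted fluorescence 15 s after thallium addition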
GluA2 TARP mod: GluA2-stargazin AMPA receptor complex modulation | HEK293 GluA2+stargazin, membrane potential dye (FDSS), glutamate EC50; hits were called plate by plate, in both directions | calls only at 30 µM | actives 3.5% (n = 40,000);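 active = any of four per-well response measures lying three or more SD from its plate-wide compound average, in either direction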
Numbers without * were called inactive; i = inactive; . = no result given; + = active, no number.

SMILES | GIRK2 act | GluA2 TARP mod
CCCCn1c(N)c(C(=O)NCCCOC(C)C)c2nc3ccccc3nc21 | i | i
COc1ccc(OC)c(/C=C2\Oc3cc(OC(=O)N(C)C)ccc3C2=O)c1 | . | i
Cc1cccc(CC(=O)N2CCN(CCn3nc(C)cc3C)CC2)c1 | i | i
COc1ccc(/C=C2\Oc3cc(OC(=O)N(C)C)ccc3C2=O)cc1OC | . | +
O=C1NC(=O)C(CCc2ccncc2)(Cc2cccc(Cl)c2Cl)C(=O)N1c1ccccc1F (stereo not drawn) | . | i
Cc1ccc(NC(=O)NCC2CCN(C(=O)Oc3ccccc3)CC2)cc1C | i | +
O=C(NCC1CCN(C(=O)Oc2ccccc2)CC1)NC(c1ccccc1)c1ccccc1 | i | i
c1nc(N2CCNCC2)c2cn[nH]c2n1 | i | +
COc1ccccc1OCC(=O)N1CCCN(CCn2nc(C)cc2C)CC1 | i | i
